# System: TDF
# Experiment: H1.0 immunofluorescence intensity relative to DMSO (% of DMSO); higher = stronger H1.0 induction, active = 120 or more
# Conditions: concentration: 10 µM; 24 h
# Outline: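 Cells were seeded at 800 per well in 384-well plates with RPMI containing 10% FBS; both HCC1569 and TDF lines were used. Compounds were added at 10 µM for 24 h at 37 °C, in triplicate, before fixation in 3.7% formaldehyde and staining with a rabbit anti-H1.0 antibody, an AlexaFluor 647 secondary and DAPI. H1.0 nuclear intensity or cell number is reported as percent of the plate control using the median of replicates, and HCC1569 values were smoothed for positional effects.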
# 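Further: TDF is a line of transformed human dermal fibroblasts of mesenchymal origin.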
row,Compound,H1.0 immunofluorescence intensity
1,COc1cc(C(=O)OC2CC3CCC2(C)C3(C)C)ccc1O (stereo not drawn) [Tschimganine],99.6 (inactive)
2,Br.Oc1ccc(C2CNCCc3c2cc(O)c(O)c3Cl)cc1 (stereo not drawn) [Fenoldopam bromide],86.4 (inactive)
3,N=c1ccn2c(n1)OC1C(O)C(CO)OC12 (stereo not drawn) [Cyclocytidine],103 (inactive)
4,Cc1cc2c(OCC(CNC(C)(C)C)OC(=O)c3ccccc3)cccc2[nH]1 (stereo not drawn) [Bopindolol],99 (inactive)
5,CC(C)Cn1cnc2c(N)nc3ccccc3c21 [Imiquimod],95.3 (inactive)
6,CC1OC(n2cc(F)c(=O)[nH]c2=O)C(O)C1O (stereo not drawn) [Doxifluridine],98.3 (inactive)
7,Cl.NCC1OC(C23CC4CC(CC(C4)C2)C3)Cc2c1ccc(O)c2O (stereo not drawn),102 (inactive)
8,"CCC12CCCN3CCc4c(n(c5ccccc45)C(=O)C1)C32 (single isomer, unassigned; (-)) [(-)-Eburnamonine]",118 (inactive)
9,CCCCCC=CCC=CCC=CCC=CCCCC(=O)OC(COCCCCCCCCCCCCCCCC)COP(=O)([O-])OCC[N+](C)(C)C (stereo not drawn) [Arachidonyl-PAF],93 (inactive)
10,Cc1coc2c1C(=O)C(=O)c1c-2ccc2c1CCCC2(C)C [Tanshinone IIA],113 (inactive)
11,CC1(NCC(O)COc2cccc3[nH]ccc23)CCC(C(C)(C)NC(=O)CBr)CC1 (stereo not drawn) [Pindobind-5HT1A],135 (active)
12,CC[N+](C)(C)c1cccc(O)c1.[Cl-] [Edrophonium chloride],96.1 (inactive)
13,CCCNCC(O)COc1ccccc1C(=O)CCc1ccccc1 (stereo not drawn) [Propafenone],92.6 (inactive)
14,C[N+](C)(C)CCOC(=O)CCC(=O)OCC[N+](C)(C)C.[Cl-].[Cl-] [Succinylcholine chloride],95.5 (inactive)
15,CC(N=C(NC#N)Nc1ccncc1)C(C)(C)C (stereo not drawn) [Pinacidil],89.4 (inactive)
16,N[C@@H](COP(=O)(O)O)C(=O)O [O-Phospho-L-serine],94.9 (inactive)
17,CSc1ccc(C(=O)c2[nH]c(=O)[nH]c2C)cc1 [Enoximone],96.3 (inactive)
18,O=C(c1ccc(C(=O)N2CCC(N3CCCC3)CC2)c(Nc2ccccc2)c1)N1CCC(N2CCCC2)CC1,86.5 (inactive)
19,CN=C(NC#N)Nc1ccc(C2=NNC(=O)CC2C)cc1 (stereo not drawn) [Siguazodan],95.4 (inactive)
20,O=c1[nH]c(=O)n(C2CC(O)C(CO)O2)cc1Br (stereo not drawn) [5-Bromo-2'-deoxyuridine],95.7 (inactive)
21,COc1cc2ncc(-c3ccccc3)nc2cc1OC [Tyrphostin AG 1296],97.3 (inactive)
22,CCOc1nc2cccc(C(=O)O)c2n1Cc1ccc(-c2ccccc2-c2nn[nH]n2)cc1 [Candesartan],99.8 (inactive)
23,C=Cc1c(C)c2cc3[nH]c(cc4nc(cc5nc(cc1[nH]2)C(C)=C5CCC(=O)O)C(CCC(=O)O)=C4C)c(C)c3C=C [Protoporphyrin IX disodium],100 (inactive)
24,Cn1c(=O)c2c(ncn2C)n(C)c1=O [Caffeine],96.1 (inactive)
25,CN(CCOc1ccc(NS(C)(=O)=O)cc1)CCc1ccc(NS(C)(=O)=O)cc1 [Dofetilide],103 (inactive)
26,CCCCCCCCCCCCCCCC(=O)OC(CC(=O)O)C[N+](C)(C)C.[Cl-] (racemic) [Palmitoyl-DL-Carnitine chloride],104 (inactive)
27,CNC(C)C1CCC(N)C(OC2C(N)CC(N)C(OC3OCC(C)(O)C(NC)C3O)C2O)O1 (stereo not drawn) [Gentamycin],95 (inactive)
28,CCCCCC=CCC=CCCCCCCCC(N)=O [Linoleamide],99.6 (inactive)

# Source: the supplement of paper PMC7156485
